# Results filed as inconclusive are left out. Where a call stands in place of a potency, no number is given. Activity calls are given as the source filed them. Calls come from the whole dose curve; as a rule, active = well fitted inhibition curve with a large enough effect; inconclusive = small, poorly fitted or top-dose-only effect; inactive = flat fitted curve, though single readings scatter.
# Target: Calcium and integrin-binding protein 1 (Homo sapiens) (UniProt Q99828)
# Experiment: Primary qHTS for Identification of Calcium Integrin Binding Protein 1 (CIB1) Competitor (AID 1508620)
# Details: CIB1-GST / FITC-alphaIIb peptide fluorescence polarization; series mostly up to 114 µM
# Summary of the method: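 Fluorescence polarization competition: GST-tagged CIB1 (1 uM final) preincubated with compound 15 min at room temperature, then FITC-labelled alphaIIb peptide (100 nM final) added. After 15 min at room temperature, polarization read at Ex 480/Em 540.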
# Potency is the fitted concentration of half-maximal effect.
# Calcium and integrin-binding protein 1 (Homo sapiens), sequence (Q99828 whole entry, looked up): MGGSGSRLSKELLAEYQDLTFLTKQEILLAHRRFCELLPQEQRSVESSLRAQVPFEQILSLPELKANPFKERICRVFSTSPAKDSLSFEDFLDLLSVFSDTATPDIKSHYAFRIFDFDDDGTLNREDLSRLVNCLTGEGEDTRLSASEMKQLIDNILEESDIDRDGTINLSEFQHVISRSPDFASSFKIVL
row,Compound,Potency
1,NC(=O)C1CCN(c2cc(-c3ccc4c(c3)OCCCO4)ncn2)CC1,inactive
2,Clc1ccccc1CSc1nc2ncc(Br)cc2[nH]1,inactive
3,O=C(Nc1sc2c(c1-c1nc3ccccc3s1)CCNC2)C(F)F,inactive
4,Cc1nc(-c2ccccc2)oc1-c1ccc2ncnc(NCCc3cnc[nH]3)c2c1,inactive
5,O=C1Cc2cc(S(=O)(=O)N3CCN(c4ccc(Br)cc4)CC3)ccc2N1,inactive
6,O=C(NCc1ccc(F)cc1)n1c(-c2ccccc2)c(P(=S)(c2ccccc2)c2ccccc2)c2ccccc21,inactive
7,COc1ccc(-c2no[n+]([O-])c2C#N)cc1,inactive
8,O=C1CCCC2=C1C(c1[nH]ncc1Cl)N=C(Nc1nc3ccccc3s1)N2 (stereo not given),inactive
9,FC(F)(F)c1ccccc1-c1nccc(NCc2ccc(-c3cccnc3)cc2)n1,inactive
10,O=C1c2ccccc2C(=O)N1c1ccc2ncccc2c1,inactive
11,O=C(N1Cc2ccc(Nc3nn4c(=O)c5ccccc5nc4s3)cc2C1)C(F)(F)F,inactive
12,NC(=O)C1CCN(c2nc(-c3ccccc3Br)cs2)CC1,inactive
13,CN(C)C(=O)c1cccc(-c2csc(N3CCC(C(N)=O)CC3)n2)c1,inactive
14,COc1cnccc1-c1nc(Nc2ccc(F)c(F)c2)c2ccccc2n1,inactive
15,CC(=O)Nc1ccccc1NC(=O)c1cnn2c(C)cc(C)nc12,inactive
16,CC(=O)Nc1sc2c(c1-c1nc3ccccc3s1)CCN(C1COC1)C2,14.1 µM (active)
17,Cc1ccnc(NC(=S)NC2CCCN(c3cccc(C(F)(F)F)c3)C2)c1 (stereo not given),inactive
18,COc1cccc(C2c3c(ncn(-c4ccccc4C)c3=N)Oc3ccc4ccccc4c32)c1 (stereo not given),inactive
19,CCC1CCC2(C1)N=C(Nc1nc3ccccc3o1)NC1=C2C(=O)CCC1 (stereo not given),inactive
20,Cc1csc(CNc2ncnc3ccc(-c4ccoc4)cc23)c1,inactive

row,Compound,Potency
1,Cc1cc2c(s1)c1cnn(Cc3ccc(Cl)c(F)c3)c(=O)c1n2C,inactive
2,N=c1c2c(ccn1CCCc1ccccc1)Oc1ccc3ccccc3c1C2c1ccccc1 (stereo not given),inactive
3,CCOC(=O)c1c(CNCc2ccccc2F)c2sc(C)cc2n1C,inactive
4,N#Cc1c(-c2cc(C(F)(F)F)cc(C(F)(F)F)c2)no[n+]1[O-],inactive
5,COc1ccc(NC(=O)c2cccnc2C)cc1S(=O)(=O)Nc1ccc(Br)cc1,inactive
6,Cc1ccc(NS(=O)(=O)c2ccc3c(c2)n(C)c(=O)n3C)cc1C,inactive
7,CCOc1ccc(C(=O)Oc2ccc(-c3nc4ccccc4[nH]3)cc2)cc1Cl,inactive
8,O=S(=O)(c1cccc(O)c1)N1CCN(S(=O)(=O)c2c(F)cccc2F)CC1,inactive
9,Oc1c(CN2CCCCC2)cc(COCc2ccccc2)c2cccnc12,inactive
10,COc1cc2c(s1)c1cnn(Cc3ccccc3F)c(=O)c1n2C,inactive
11,COc1ccc(-c2nnc3n2N=C(c2ccccc2OC)CS3)c(OC)c1,inactive
12,O=C(CCc1ccccc1Br)NCCc1nc2ccccc2[nH]1,inactive
13,c1ccc(-c2nc(NCc3ccc(-c4cccnc4)cc3)c3ccccc3n2)cc1,inactive
14,CC(=O)c1cccc(NC(=O)Nc2nnc(-c3ccncc3)s2)c1,inactive
15,O=C(N/C=C/c1ccccc1)c1cccc([S+](=O)([O-])Nc2ccccc2F)c1,inactive
16,COc1cccc(C2c3c(ncn(-c4ccccc4C#N)c3=N)Oc3ccc4ccccc4c32)c1 (stereo not given),inactive
17,COc1ccc(CN(Cc2ccccc2)C(=O)c2ccccc2O)cc1COc1ccc(NC(C)=O)cc1,inactive
18,Cc1cc(C)n2ncc(C(=O)NC(C)C)c2n1,inactive
19,O=C(NCc1ccccc1)n1cc(P(=S)(c2ccccc2)c2ccccc2)c2ccccc21,inactive
20,COc1ccc(OC)c(-c2nnc3n2N=C(c2ccc(OC)c(OCC4CC4)c2)CS3)c1,inactive

# From PubChem BioAssay (NCATS)
